{"source": "ChEMBL document CHEMBL1961873", "about": "“Compounds: GSK PKIS; Assays: Nanosyn kinase panel” (2012)"}
{"target": "Serine/threonine-protein kinase MARK1 (Homo sapiens) (UniProt Q9P0L2)", "sequence (Q9P0L2 whole entry, looked up)": "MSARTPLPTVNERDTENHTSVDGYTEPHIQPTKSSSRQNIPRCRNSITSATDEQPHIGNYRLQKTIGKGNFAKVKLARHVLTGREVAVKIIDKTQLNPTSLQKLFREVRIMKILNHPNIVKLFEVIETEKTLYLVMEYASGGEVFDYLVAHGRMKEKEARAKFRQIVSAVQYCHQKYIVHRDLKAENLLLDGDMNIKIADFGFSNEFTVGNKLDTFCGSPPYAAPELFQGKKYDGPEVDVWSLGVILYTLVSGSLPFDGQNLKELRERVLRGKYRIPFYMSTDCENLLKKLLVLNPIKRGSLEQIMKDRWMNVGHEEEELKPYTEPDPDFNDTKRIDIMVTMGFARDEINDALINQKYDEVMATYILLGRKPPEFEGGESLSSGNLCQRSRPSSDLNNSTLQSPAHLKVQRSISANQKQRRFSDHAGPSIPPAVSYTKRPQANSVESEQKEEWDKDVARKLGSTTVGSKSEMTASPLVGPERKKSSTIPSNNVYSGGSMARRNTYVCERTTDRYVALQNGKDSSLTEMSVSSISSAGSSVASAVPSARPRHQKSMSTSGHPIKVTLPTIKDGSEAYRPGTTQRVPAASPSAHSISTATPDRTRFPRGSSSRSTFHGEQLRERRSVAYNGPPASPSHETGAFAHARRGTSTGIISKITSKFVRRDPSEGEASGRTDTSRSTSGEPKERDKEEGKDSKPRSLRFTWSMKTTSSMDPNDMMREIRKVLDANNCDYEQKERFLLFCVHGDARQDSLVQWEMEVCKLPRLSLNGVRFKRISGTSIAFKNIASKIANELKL", "details": "at 1 µM", "units": {"inhibition": "%"}}
{"smiles": "CCc1nn2ncccc2c1-c1ccnc(NC2CC2)n1", "inhibition": 2.47}
{"smiles": "COC(=O)c1sc(-n2cnc3cc(OC)c(OC)cc32)cc1OCc1ccccc1C(F)(F)F", "inhibition": 6.82}
{"smiles": "[O-][S+]1CCN(Cc2ccc(-c3ccc4ncnc(Nc5ccc(OCc6cccc(F)c6)c(Cl)c5)c4c3)o2)CC1", "inhibition": 3.65}
{"smiles": "CCn1c(-c2nonc2N)nc2c(C#CC(C)(C)O)ncc(OC3CCNCC3)c21", "inhibition": 74.1}
{"smiles": "CC(C)(CO)CNC(=O)c1ccc2c(c1)/C(=N/Nc1ccc(S(N)(=O)=O)cc1)C(=O)N2", "inhibition": 52.5}
{"smiles": "CCCN1CCC(c2ccc(Nc3nc(Nc4cc(F)ccc4C(N)=O)c4cc[nH]c4n3)c(OC)c2)CC1", "inhibition": 50.1}
{"smiles": "COc1ccc(-c2cc(-c3c[nH]nc3-c3ccccn3)ccn2)cc1", "inhibition": 7.25}
{"smiles": "COc1ccc(-c2cc3c(N)ncnc3o2)cc1", "inhibition": 2.81}
{"smiles": "COC(=O)Nc1nc2ccc(S(=O)(=O)c3ccc(NC(=O)Nc4cc(C(F)(F)F)ccc4F)cc3)cc2[nH]1", "inhibition": 2.1}
{"smiles": "Fc1ccc(-c2nn3ccccc3c2-c2ccncc2)cc1", "inhibition": 2.2}
{"smiles": "CN1CCC(n2cnc(-c3ccc(F)cc3)c2-c2ccnc(N)n2)CC1", "inhibition": 6.88}
{"smiles": "COc1cccc(-n2ncc3c(N/N=C/c4ccc(F)cc4)ncnc32)c1", "inhibition": 5.14}
{"smiles": "Fc1cccc(COc2ccc(Nc3ncnc4sc(-c5ccco5)cc34)cc2Cl)c1", "inhibition": 5.69}
{"smiles": "Fc1ccc(-c2cc(-c3c[nH]nc3-c3ccccn3)ccn2)cc1", "inhibition": 3.39}
{"smiles": "CCCN(CCS(C)(=O)=O)Cc1ccc(-c2ccc3ncnc(Nc4ccc(OCc5cccc(F)c5)c(Cl)c4)c3c2)o1", "inhibition": 0.29}
{"smiles": "COc1cccc(-c2c[nH]c3c(N/N=C/c4ccncc4)ncnc23)c1", "inhibition": 8.15}
{"smiles": "CC1=C(C(=O)Nc2cc(Cl)c3[nH]ncc3c2)C(c2ccc(C(F)(F)F)cc2)CC(=O)N1", "note": "(stereo not drawn)", "inhibition": 6.87}
{"smiles": "CS(=O)(=O)CCNCc1coc(-c2ccc3ncnc(Nc4ccc(OCc5ccccc5)cc4)c3c2)c1", "inhibition": 1.62}
{"smiles": "CCn1c(-c2nonc2N)nc2cnc(Oc3cccc(NC(=O)c4ccc(N(C)C)cc4)c3)cc21", "inhibition": 10.8}
{"smiles": "CNC(=O)c1cc(-c2ccc(F)cc2)cc(-c2ccc(S(=O)(=O)N3CCCC3)cc2)c1N", "inhibition": 3.58}
{"smiles": "O=S(=O)(CCNCc1ccc(-c2ccc3ncnc(Nc4ccc(OCc5cccc(F)c5)c(Cl)c4)c3c2)o1)c1ccccc1", "inhibition": 5.01}
{"smiles": "N#Cc1c(NC(=O)c2ccc(F)cc2)sc2c1CCCC2", "inhibition": 0.93}
{"smiles": "CNC(=O)c1cccc(C#Cc2cncnc2Nc2ccc(OCc3cccc(F)c3)c(Cl)c2)c1", "inhibition": 1.6}
{"smiles": "CCn1c(-c2nonc2N)nc2c(C#CC(C)(C)O)nc(OC[C@H](N)c3ccccc3)cc21", "inhibition": 27.3}
{"smiles": "Nc1ncc(-c2cccc(S(N)(=O)=O)c2)c2scc(-c3ccc(F)c(Cl)c3)c12", "inhibition": 5.62}
{"smiles": "c1ccc(COc2ccc(Nc3ncnc4ccc(-c5ccco5)cc34)cc2)cc1", "inhibition": 1.8}
{"smiles": "N#Cc1c(NC(=O)CN2CCOCC2)sc2c1CCCC2", "inhibition": 6.04}
{"smiles": "NS(=O)(=O)c1ccc(N/N=C2\\C(=O)Nc3ccc4ncccc4c32)cc1", "inhibition": 52.9}
{"smiles": "O=C(O[C@H]1CN[C@H](C#Cc2cc3ncnc(Nc4ccc(Cc5ccccc5)cc4)c3s2)C1)N1CCOCC1", "inhibition": 2.56}
{"smiles": "CC(=O)Nc1cccc(C#Cc2cncnc2Nc2ccc(OCc3cccc(F)c3)c(Cl)c2)c1", "inhibition": 0.83}
{"smiles": "Cc1cccc(Nc2ncc(-c3ccccc3)o2)c1", "inhibition": 8.07}
{"smiles": "FC(F)(F)c1cccc(-c2nn3ncccc3c2-c2ccnc(Nc3ccc4c(c3)OCCO4)n2)c1", "inhibition": 3.63}
{"smiles": "CCNC(=O)O[C@H]1CN[C@H](C#Cc2cc3ncnc(Nc4ccc(OCc5cccc(F)c5)c(Cl)c4)c3s2)C1", "inhibition": 2.65}
{"smiles": "CNC(=O)c1cncc(/C=C/c2ccccc2Cl)c1", "inhibition": 5.24}
{"target": "MAP/microtubule affinity-regulating kinase 3 (Homo sapiens) (UniProt P27448)", "sequence (P27448 whole entry, looked up)": "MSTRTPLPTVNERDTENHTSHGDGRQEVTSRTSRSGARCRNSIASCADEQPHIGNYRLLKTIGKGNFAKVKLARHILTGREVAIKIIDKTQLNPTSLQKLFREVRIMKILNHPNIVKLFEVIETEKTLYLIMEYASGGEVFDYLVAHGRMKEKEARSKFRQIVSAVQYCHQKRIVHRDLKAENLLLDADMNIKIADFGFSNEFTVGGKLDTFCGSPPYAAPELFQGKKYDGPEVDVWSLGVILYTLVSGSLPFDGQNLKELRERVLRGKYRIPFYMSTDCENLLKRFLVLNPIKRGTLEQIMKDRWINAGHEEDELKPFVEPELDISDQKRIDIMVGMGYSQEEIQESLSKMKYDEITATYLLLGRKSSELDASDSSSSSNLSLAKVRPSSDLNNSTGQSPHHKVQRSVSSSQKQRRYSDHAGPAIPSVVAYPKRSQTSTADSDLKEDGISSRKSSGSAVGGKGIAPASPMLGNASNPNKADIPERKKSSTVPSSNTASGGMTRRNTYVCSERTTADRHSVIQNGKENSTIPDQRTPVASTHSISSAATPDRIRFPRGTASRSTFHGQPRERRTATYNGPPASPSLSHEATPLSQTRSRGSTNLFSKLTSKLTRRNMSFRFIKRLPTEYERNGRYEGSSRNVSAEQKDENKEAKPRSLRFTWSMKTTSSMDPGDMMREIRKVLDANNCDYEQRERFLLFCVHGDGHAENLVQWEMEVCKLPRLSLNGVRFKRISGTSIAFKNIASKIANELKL", "details": "at 0.1 µM", "units": {"inhibition": "%"}}
{"smiles": "CCc1nn2ncccc2c1-c1ccnc(NC2CC2)n1", "inhibition": 0.47}
{"smiles": "COC(=O)c1sc(-n2cnc3cc(OC)c(OC)cc32)cc1OCc1ccccc1C(F)(F)F", "inhibition": 2.38}
{"smiles": "[O-][S+]1CCN(Cc2ccc(-c3ccc4ncnc(Nc5ccc(OCc6cccc(F)c6)c(Cl)c5)c4c3)o2)CC1", "inhibition": 3.31}
{"smiles": "CCn1c(-c2nonc2N)nc2c(C#CC(C)(C)O)ncc(OC3CCNCC3)c21", "inhibition": 21.2}
{"smiles": "CC(C)(CO)CNC(=O)c1ccc2c(c1)/C(=N/Nc1ccc(S(N)(=O)=O)cc1)C(=O)N2", "inhibition": 5.88}
{"smiles": "CCCN1CCC(c2ccc(Nc3nc(Nc4cc(F)ccc4C(N)=O)c4cc[nH]c4n3)c(OC)c2)CC1", "inhibition": 12.2}
{"smiles": "COc1ccc(-c2cc(-c3c[nH]nc3-c3ccccn3)ccn2)cc1", "inhibition": 5.15}
{"smiles": "COc1ccc(-c2cc3c(N)ncnc3o2)cc1", "inhibition": -1.55}
{"smiles": "COC(=O)Nc1nc2ccc(S(=O)(=O)c3ccc(NC(=O)Nc4cc(C(F)(F)F)ccc4F)cc3)cc2[nH]1", "inhibition": 3.97}
{"smiles": "Fc1ccc(-c2nn3ccccc3c2-c2ccncc2)cc1", "inhibition": 1}
{"smiles": "CN1CCC(n2cnc(-c3ccc(F)cc3)c2-c2ccnc(N)n2)CC1", "inhibition": 0.93}
{"smiles": "COc1cccc(-n2ncc3c(N/N=C/c4ccc(F)cc4)ncnc32)c1", "inhibition": 4.91}
{"smiles": "Fc1cccc(COc2ccc(Nc3ncnc4sc(-c5ccco5)cc34)cc2Cl)c1", "inhibition": 3.1}
{"smiles": "Fc1ccc(-c2cc(-c3c[nH]nc3-c3ccccn3)ccn2)cc1", "inhibition": 2.52}
{"smiles": "CCCN(CCS(C)(=O)=O)Cc1ccc(-c2ccc3ncnc(Nc4ccc(OCc5cccc(F)c5)c(Cl)c4)c3c2)o1", "inhibition": -1.25}
{"smiles": "COc1cccc(-c2c[nH]c3c(N/N=C/c4ccncc4)ncnc23)c1", "inhibition": 6.06}
{"smiles": "CC1=C(C(=O)Nc2cc(Cl)c3[nH]ncc3c2)C(c2ccc(C(F)(F)F)cc2)CC(=O)N1", "note": "(stereo not drawn)", "inhibition": 3.36}
{"smiles": "CS(=O)(=O)CCNCc1coc(-c2ccc3ncnc(Nc4ccc(OCc5ccccc5)cc4)c3c2)c1", "inhibition": 1.54}
{"smiles": "CCn1c(-c2nonc2N)nc2cnc(Oc3cccc(NC(=O)c4ccc(N(C)C)cc4)c3)cc21", "inhibition": 2.76}
{"smiles": "CNC(=O)c1cc(-c2ccc(F)cc2)cc(-c2ccc(S(=O)(=O)N3CCCC3)cc2)c1N", "inhibition": 1.73}
{"smiles": "O=S(=O)(CCNCc1ccc(-c2ccc3ncnc(Nc4ccc(OCc5cccc(F)c5)c(Cl)c4)c3c2)o1)c1ccccc1", "inhibition": 3.94}
{"smiles": "N#Cc1c(NC(=O)c2ccc(F)cc2)sc2c1CCCC2", "inhibition": -0.62}
{"smiles": "CNC(=O)c1cccc(C#Cc2cncnc2Nc2ccc(OCc3cccc(F)c3)c(Cl)c2)c1", "inhibition": 1.07}
{"smiles": "CCn1c(-c2nonc2N)nc2c(C#CC(C)(C)O)nc(OC[C@H](N)c3ccccc3)cc21", "inhibition": 4.68}
{"smiles": "Nc1ncc(-c2cccc(S(N)(=O)=O)c2)c2scc(-c3ccc(F)c(Cl)c3)c12", "inhibition": -0.65}
{"smiles": "c1ccc(COc2ccc(Nc3ncnc4ccc(-c5ccco5)cc34)cc2)cc1", "inhibition": 0.1}
{"smiles": "N#Cc1c(NC(=O)CN2CCOCC2)sc2c1CCCC2", "inhibition": 4.14}
{"smiles": "NS(=O)(=O)c1ccc(N/N=C2\\C(=O)Nc3ccc4ncccc4c32)cc1", "inhibition": 8.25}
{"smiles": "O=C(O[C@H]1CN[C@H](C#Cc2cc3ncnc(Nc4ccc(Cc5ccccc5)cc4)c3s2)C1)N1CCOCC1", "inhibition": 2.46}
{"smiles": "CC(=O)Nc1cccc(C#Cc2cncnc2Nc2ccc(OCc3cccc(F)c3)c(Cl)c2)c1", "inhibition": 3.81}
{"smiles": "Cc1cccc(Nc2ncc(-c3ccccc3)o2)c1", "inhibition": 3.98}
{"smiles": "FC(F)(F)c1cccc(-c2nn3ncccc3c2-c2ccnc(Nc3ccc4c(c3)OCCO4)n2)c1", "inhibition": 2.14}
{"smiles": "CCNC(=O)O[C@H]1CN[C@H](C#Cc2cc3ncnc(Nc4ccc(OCc5cccc(F)c5)c(Cl)c4)c3s2)C1", "inhibition": 2.76}
{"smiles": "CNC(=O)c1cncc(/C=C/c2ccccc2Cl)c1", "inhibition": 1.01}
